# Results reported in PubChem BioAssay (EPA / NIEHS).
# Where “and” joins values, the source holds several entries; their conditions need not be identical. Equal entries are not always repeated. Inconclusive results are not listed. Some compounds were tested as several samples or in several runs, with calls that do not always agree. Calls of active or inactive are those of the source. The calls were made as follows, unless noted: active = hit-call score of the fitted dose curve at least 0.9, where 1 is the maximum; inconclusive = response in the unintended direction; inactive = score below 0.9.
# How the values were obtained:
# [1] = ATG_M_19_TRANS: Attagene TRANS-FACTORIAL HepG2 Assay for M19 Transcription Factor (Internal Marker) (AID 2282974); conditions: HepG2 Attagene TRANS-FACTORIAL M19 internal marker reporter
# In short: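 Background-control readout: after 24 h chemical exposure of transfected HepG2 carrying GAL4-driven reporter units, RNA was reverse-transcribed, amplified, fluorescently labeled and sized by capillary electrophoresis; gain-of-signal fit against DMSO.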
# [2] = ATG_GAL4_TRANS: Attagene TRANS-FACTORIAL HepG2 Assay for GAL4 (Internal Marker) (AID 2282976); conditions: HepG2 Attagene TRANS GAL4 internal marker reporter
# In short: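 HepG2 cells transiently transfected with multiplexed GAL4-UAS reporter constructs were dosed for 24 h. Reporter mRNA was measured by RT-PCR, 6-FAM primer extension, HpaI digestion and capillary electrophoresis, and gain of signal was fitted relative to DMSO.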
# [3] = target: Oxysterols receptor LXR-alpha (Homo sapiens) (UniProt Q13133); assay: ATG_LXRa_TRANS: Attagene TRANS-FACTORIAL HepG2 Assay for human Liver X Receptor alpha (LXRa) (AID 2282980); conditions: HepG2 Attagene TRANS reporter, LXRa transactivation
# In short: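 HepG2 cells were transiently transfected with multiplexed reporter units driven by chimeric LXRa–GAL4 fusion proteins, then dosed for 24 h. Reporter mRNA was quantified by RT-PCR, fluorescent labelling and capillary electrophoresis; gain of signal fitted against DMSO baseline.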
# [4] = target: Hepatocyte nuclear factor 4-alpha (Homo sapiens) (UniProt P41235); assay: ATG_HNF4a_TRANS: Attagene TRANS-FACTORIAL HepG2 Assay for human Hepatocyte Nuclear Factor 4 alpha (HNF4a) (AID 2282982); conditions: HepG2 HNF4a transactivation reporter, mRNA readout
# In short: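 Activity of an exogenous HNF4a–Gal4 fusion scored as induced GAL4-UAS reporter transcripts after 24 h chemical exposure of transfected human HepG2 cells. Read-out via RT-PCR with 6-FAM labelling and capillary electrophoresis; rise over DMSO baseline.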
# [5] = CCTE_Harrill_HTTr_Apoptosis_MCF7: CCTE's 6-hour Apoptosis Assessment for the High-Throughput Transcriptomics (HTTr) Platform, in MCF-7 cells cultured in DMEM + 10% fetal bovine serum, Harrill Lab (AID 2284011; active = hit-call score of the fitted dose curve at least 0.9, where 1 is the maximum; inactive = score below 0.9)
# In short: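 MCF-7 cells in DMEM + 10% fetal bovine serum were exposed to chemicals for 6 hours over an eight-point dilution series. Caspase-3/7 activation was imaged by high content imaging with CellEvent Caspase 3/7 Green; bidirectional fitting used DMSO as baseline.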
# [6] = target: Retinoic acid receptor alpha (Homo sapiens) (UniProt P10276); assay: ATG_DR5_RAR_CIS: Attagene CIS-FACTORIAL HepG2 Assay for human Retinoic Acid Receptor Alpha (RARE), DR5 submotif (AID 2282934; active = hit-call score of the fitted dose curve at least 0.9, where 1 is the maximum; inactive = score below 0.9;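 as to AC50: reporter responds to endogenous RAR alpha beta and gamma in HepG2 not RARA alone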); conditions: HepG2 Attagene cis-factorial RARE DR5 reporter, mRNA; actives raise or lower the signal
# In short: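 Transient MRTU transfection of HepG2; 24 h compound treatment; TriZol RNA, oligo(dT) RT, PCR, FAM labelling, capillary electrophoresis. Bidirectional fit vs DMSO. Endogenous TF activity at DR5 RARE.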
# [7] = target: Oxysterols receptor LXR-beta (Homo sapiens) (UniProt P55055); assay: ATG_LXRb_TRANS: Attagene TRANS-FACTORIAL HepG2 Assay for human Liver X Receptor beta (LXRb) (AID 2282981); conditions: HepG2 Attagene TRANS GAL4-LXRb reporter, mRNA
# In short: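 After 24 h chemical treatment of transfected HepG2 cells carrying exogenous NR-Gal4 chimeras, reporter mRNA was quantified by fluorescent RT-PCR and capillary electrophoresis; activity taken as increase over DMSO controls.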
# [8] = target: human Peroxisome Proliferator-activated Receptor alpha (PPARa), PPARA (gene 5465) (UniProt Q07869); assay: ATG_PPARa_TRANS: Attagene TRANS-FACTORIAL HepG2 Assay for human Peroxisome Proliferator-activated Receptor alpha (PPARa) (AID 2283001)
# In short: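 Reporter transcripts quantified by RT-PCR plus capillary electrophoresis after 24 h treatment, fitted upward relative to DMSO. Cells: human HepG2 transiently carrying multiple GAL4-UAS reporter units driven by NR-Gal4 chimeras.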
# [9] = target: human Peroxisome Proliferator-activated Receptor delta (PPARd), PPARD (gene 5467) (UniProt Q03181); assay: ATG_PPARd_TRANS: Attagene TRANS-FACTORIAL HepG2 Assay for human Peroxisome Proliferator-activated Receptor delta (PPARd) (AID 2283002)
# In short: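 Transient HepG2 transfection (multiple GAL4-UAS RTUs, chimeric receptor-Gal4); 24 h dosing; total RNA → oligo(dT) RT → PCR → 6-FAM primer extension → HpaI cut → CE. Positive direction vs DMSO.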
# [10] = target: human Retinoid X Receptor beta (RXRb), RXRB (gene 6257) (UniProt P28702); assay: ATG_RXRb_TRANS: Attagene TRANS-FACTORIAL HepG2 Assay for human Retinoid X Receptor beta (RXRb) (AID 2283013)
# In short: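 Readout is reporter transcript induction after 24 h dosing. It is measured by RT-PCR of total RNA followed by fluorescent capillary electrophoresis. HepG2 liver cells carry transfected multiple reporter units driven by an exogenous RXRb-Gal4 fusion; activity is relative to DMSO.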
# [11] = target: human Thyroid Receptor alpha (THRa1), THRA (gene 7067) (UniProt P10827); assay: ATG_THRa1_TRANS: Attagene TRANS-FACTORIAL HepG2 Assay for human Thyroid Receptor alpha (THRa1) (AID 2283014)
# In short: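 HepG2 cells transiently transfected with multiplexed GAL4-UAS reporter units for exogenous chimeric THRa1-Gal4; reporter mRNA measured 24 h after dosing by RT-PCR, 6-FAM labelling, HpaI digestion and capillary electrophoresis. Gain-of-signal fitted versus DMSO baseline.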
# [12] = target: human Vitamin D Receptor (VDR), VDR (gene 7421) (UniProt P11473); assay: ATG_VDR_TRANS: Attagene TRANS-FACTORIAL HepG2 Assay for human Vitamin D Receptor (VDR) (AID 2283022)
# In short: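 HepG2 cells were transiently transfected with multiple GAL4-UAS reporter units, so signal reflects exogenous chimeric receptor-Gal4 activity. After 24 h compound exposure, reporter mRNA was measured by RT-PCR, fluorescent labelling and capillary electrophoresis, fitted for gain of signal versus DMSO.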
# [13] = TOX21_p53_BLA_p2_viability: Viability Assessment in the Tox21 HCT-116 p53 Agonism Beta-lactamase Assay, Phase 2 (AID 2283591);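 also: compound exposure lasted 16 h at 37 °C; actives lower the ATP signal meaning cytotoxicity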
# In short: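 Cytotoxicity readout: CellTiter-Glo ATP luminescence, 30 min at room temperature, after the beta-lactamase read. Cells were HCT116 exposed 16 h at 37C to compounds pin-transferred at 217-fold dilution from DMSO stocks.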
# [14] = TOX21_p53_BLA_p3_viability: Viability Assessment in the Tox21 HCT-116 p53 Agonism Beta-lactamase Assay, Phase 3 (AID 2283593);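 also: cells exposed to compound for 16 h before reading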
# In short: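 Cellular ATP was quantified by CellTiter-Glo luminescence, read after 30 min at room temperature. Beforehand, HCT116 cells (4000/well) received compound 5 h post-seeding, 217-fold diluted from DMSO, then incubated 16 h at 37C.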
# [15] = TOX21_p53_BLA_p4_viability: Viability Assessment in the Tox21 HCT-116 p53 Agonism Beta-lactamase Assay, Phase 4 (AID 2283597);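 also: hits lower the luminescence signal meaning cytotoxicity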
# In short: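 Cytotoxicity was inferred from loss of CellTiter-Glo luminescence. HCT116 cells had been dosed with compounds after 5 h plating, incubated 16 h at 37C and 5% CO2, and exposed to the CCF4-AM substrate for 2 h.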
# [16] = TOX21_p53_BLA_p5_viability: Viability Assessment in the Tox21 HCT-116 p53 Agonism Beta-lactamase Assay, Phase 5 (AID 2283600)
# In short: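 Luciferase-coupled ATP quantitation of cells treated for 16 h (37C, 5% CO2) with test chemicals delivered in DMSO via a 217-fold dilution; 4000 cells/well; reagent incubated 30 min at room temperature before luminescence reading.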
# [17] = ACEA_ER_AUC_viability: ACEA Biosciences xCELLigence Real-Time Cell Analysis on Estrogen Receptor Agonism for Viability (AID 2283782);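 also: hit means loss of impedance signal meaning reduced cell growth or viability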
# In short: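 Viability endpoint: reduced impedance area under the curve relative to DMSO, recorded by real-time electrode sensing over ~80 h of continuous exposure. Duplicate plates of T47D in hormone-depleted medium; eight concentrations, 1:4 dilutions, 100 uM maximum.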
# [18] = target: Nuclear receptor subfamily 1 group I member 3 (Homo sapiens) (UniProt Q14994); assay: ATG_CAR_TRANS: Attagene TRANS-FACTORIAL HepG2 Assay for human Constitutive Androstane Receptor (CAR) (AID 2282969); conditions: HepG2 Attagene TRANS-FACTORIAL CAR reporter;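 also: activators raise reporter mRNA above DMSO so AC50 marks induction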
# In short: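 Signal is reporter mRNA induction relative to DMSO, measured 24 h after dosing by RT-PCR with fluorescent primer extension and capillary electrophoresis. Human HepG2 liver cells carried transiently transfected chimeric NR-Gal4/GAL4-UAS reporter constructs.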
# [19] = target: human RAR-related Orphan Receptor beta (RORb), RORB (gene 6096) (UniProt Q92753); assay: ATG_RORb_TRANS: Attagene TRANS-FACTORIAL HepG2 Assay for human RAR-related Orphan Receptor beta (RORb) (AID 2283010)
# In short: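 Read-out is reporter mRNA induction, quantified by RT-PCR with fluorescent capillary electrophoresis, 24 h post-dose in transiently transfected HepG2 expressing exogenous NR-Gal4 chimera. Activity fitted upward versus DMSO.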
# [20] = target: Bile acid receptor (Homo sapiens) (UniProt Q96RI1); assay: ATG_IR1_CIS: Attagene CIS-FACTORIAL HepG2 Assay for human Nuclear Receptor Subfamily 1 Group H Member 4 (NR1H4), IR1 submotif (AID 2282946; active = hit-call score of the fitted dose curve at least 0.9, where 1 is the maximum; inactive = score below 0.9); conditions: IR1 reporter transcription, actives raise or lower the signal
# In short: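 HepG2 cells transiently transfected with multiplexed cis-element reporter units read endogenous transcription factor activity. After 24 h compound exposure, reporter mRNA was quantified by RT-PCR, fluorescent labelling, HpaI digestion and capillary electrophoresis; bidirectional fitting versus DMSO baseline.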
# Retinoic acid receptor alpha (Homo sapiens), sequence (P10276 whole entry, looked up): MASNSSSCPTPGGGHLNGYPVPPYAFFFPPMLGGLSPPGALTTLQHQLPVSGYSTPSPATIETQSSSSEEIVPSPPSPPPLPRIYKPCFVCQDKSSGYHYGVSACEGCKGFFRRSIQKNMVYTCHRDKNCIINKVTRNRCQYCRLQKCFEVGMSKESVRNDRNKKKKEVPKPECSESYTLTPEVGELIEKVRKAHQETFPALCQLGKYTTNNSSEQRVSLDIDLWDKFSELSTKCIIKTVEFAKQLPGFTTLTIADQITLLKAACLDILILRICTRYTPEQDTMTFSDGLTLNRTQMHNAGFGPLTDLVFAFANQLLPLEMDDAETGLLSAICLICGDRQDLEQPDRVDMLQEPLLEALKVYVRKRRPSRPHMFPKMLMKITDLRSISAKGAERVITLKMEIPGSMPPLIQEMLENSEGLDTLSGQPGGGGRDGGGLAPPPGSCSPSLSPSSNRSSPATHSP
# Oxysterols receptor LXR-beta (Homo sapiens), sequence (P55055 whole entry, looked up, the tested form may be a part): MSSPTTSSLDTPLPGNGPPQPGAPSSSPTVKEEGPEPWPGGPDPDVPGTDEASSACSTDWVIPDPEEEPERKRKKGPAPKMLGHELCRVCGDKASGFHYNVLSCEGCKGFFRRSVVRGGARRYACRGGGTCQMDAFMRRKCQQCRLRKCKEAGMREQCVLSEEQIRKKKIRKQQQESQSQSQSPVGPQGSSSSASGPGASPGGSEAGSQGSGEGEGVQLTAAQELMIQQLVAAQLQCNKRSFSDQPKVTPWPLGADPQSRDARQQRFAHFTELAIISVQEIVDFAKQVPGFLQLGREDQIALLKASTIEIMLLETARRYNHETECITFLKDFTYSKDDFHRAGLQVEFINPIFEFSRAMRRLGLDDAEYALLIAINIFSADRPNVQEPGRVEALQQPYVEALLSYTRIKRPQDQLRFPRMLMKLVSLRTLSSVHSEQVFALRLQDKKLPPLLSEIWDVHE
# human Peroxisome Proliferator-activated Receptor delta (PPARd), PPARD (gene 5467), sequence (Q03181 whole entry, looked up, the tested form may be a part): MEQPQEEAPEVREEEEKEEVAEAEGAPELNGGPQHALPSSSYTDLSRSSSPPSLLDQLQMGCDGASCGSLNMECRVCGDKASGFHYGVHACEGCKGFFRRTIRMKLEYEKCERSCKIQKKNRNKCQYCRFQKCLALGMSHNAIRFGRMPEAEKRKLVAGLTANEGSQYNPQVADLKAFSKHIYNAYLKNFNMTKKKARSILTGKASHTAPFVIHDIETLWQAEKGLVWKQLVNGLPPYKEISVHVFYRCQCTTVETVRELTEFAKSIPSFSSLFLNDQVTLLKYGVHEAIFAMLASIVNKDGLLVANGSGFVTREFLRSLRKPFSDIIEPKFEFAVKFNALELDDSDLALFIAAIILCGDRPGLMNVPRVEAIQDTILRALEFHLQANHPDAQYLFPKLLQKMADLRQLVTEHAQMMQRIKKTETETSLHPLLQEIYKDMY
# human Retinoid X Receptor beta (RXRb), RXRB (gene 6257), sequence (P28702 whole entry, looked up, the tested form may be a part): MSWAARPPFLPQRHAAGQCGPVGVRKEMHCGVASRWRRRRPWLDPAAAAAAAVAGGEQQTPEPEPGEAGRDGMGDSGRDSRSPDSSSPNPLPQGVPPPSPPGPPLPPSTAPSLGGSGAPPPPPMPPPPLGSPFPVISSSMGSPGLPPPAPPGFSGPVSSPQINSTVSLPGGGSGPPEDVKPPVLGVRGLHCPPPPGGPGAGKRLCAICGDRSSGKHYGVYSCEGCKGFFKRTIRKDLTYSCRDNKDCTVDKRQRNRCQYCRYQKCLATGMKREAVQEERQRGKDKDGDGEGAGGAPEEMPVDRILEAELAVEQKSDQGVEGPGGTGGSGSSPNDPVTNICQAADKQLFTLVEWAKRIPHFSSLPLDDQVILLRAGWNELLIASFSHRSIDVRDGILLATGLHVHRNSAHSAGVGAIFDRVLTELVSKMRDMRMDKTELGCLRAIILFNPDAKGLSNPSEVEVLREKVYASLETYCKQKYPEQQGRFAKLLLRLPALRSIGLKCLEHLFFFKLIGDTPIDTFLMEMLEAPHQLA
# human RAR-related Orphan Receptor beta (RORb), RORB (gene 6096), sequence (Q92753 whole entry, looked up, the tested form may be a part): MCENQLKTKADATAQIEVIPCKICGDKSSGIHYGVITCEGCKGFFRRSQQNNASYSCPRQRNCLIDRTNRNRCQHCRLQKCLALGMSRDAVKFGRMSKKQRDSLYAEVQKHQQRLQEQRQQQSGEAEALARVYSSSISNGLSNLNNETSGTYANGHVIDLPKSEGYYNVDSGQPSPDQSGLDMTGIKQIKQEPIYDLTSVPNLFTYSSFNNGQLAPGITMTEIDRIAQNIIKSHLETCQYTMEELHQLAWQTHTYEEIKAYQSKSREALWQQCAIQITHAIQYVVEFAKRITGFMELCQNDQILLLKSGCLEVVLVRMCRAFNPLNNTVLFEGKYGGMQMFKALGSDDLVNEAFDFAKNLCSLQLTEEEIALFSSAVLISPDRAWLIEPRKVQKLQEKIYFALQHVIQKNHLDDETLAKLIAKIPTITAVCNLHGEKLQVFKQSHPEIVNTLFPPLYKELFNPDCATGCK
# human Thyroid Receptor alpha (THRa1), THRA (gene 7067), sequence (P10827 whole entry, looked up, the tested form may be a part): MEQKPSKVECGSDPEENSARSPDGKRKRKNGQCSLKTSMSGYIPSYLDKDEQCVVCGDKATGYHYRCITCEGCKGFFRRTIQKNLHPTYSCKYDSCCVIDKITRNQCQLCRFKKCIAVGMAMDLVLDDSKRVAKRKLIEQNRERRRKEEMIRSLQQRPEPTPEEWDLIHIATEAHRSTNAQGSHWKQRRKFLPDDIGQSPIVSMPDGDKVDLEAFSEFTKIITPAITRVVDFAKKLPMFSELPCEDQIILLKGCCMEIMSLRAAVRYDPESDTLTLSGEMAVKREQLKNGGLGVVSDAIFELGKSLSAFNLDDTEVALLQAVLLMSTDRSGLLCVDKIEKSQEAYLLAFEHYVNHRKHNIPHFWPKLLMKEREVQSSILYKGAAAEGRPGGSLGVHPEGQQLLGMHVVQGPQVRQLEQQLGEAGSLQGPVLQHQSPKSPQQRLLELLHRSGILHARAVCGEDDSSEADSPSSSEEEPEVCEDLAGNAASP
# Hepatocyte nuclear factor 4-alpha (Homo sapiens), sequence (P41235 whole entry, looked up, the tested form may be a part): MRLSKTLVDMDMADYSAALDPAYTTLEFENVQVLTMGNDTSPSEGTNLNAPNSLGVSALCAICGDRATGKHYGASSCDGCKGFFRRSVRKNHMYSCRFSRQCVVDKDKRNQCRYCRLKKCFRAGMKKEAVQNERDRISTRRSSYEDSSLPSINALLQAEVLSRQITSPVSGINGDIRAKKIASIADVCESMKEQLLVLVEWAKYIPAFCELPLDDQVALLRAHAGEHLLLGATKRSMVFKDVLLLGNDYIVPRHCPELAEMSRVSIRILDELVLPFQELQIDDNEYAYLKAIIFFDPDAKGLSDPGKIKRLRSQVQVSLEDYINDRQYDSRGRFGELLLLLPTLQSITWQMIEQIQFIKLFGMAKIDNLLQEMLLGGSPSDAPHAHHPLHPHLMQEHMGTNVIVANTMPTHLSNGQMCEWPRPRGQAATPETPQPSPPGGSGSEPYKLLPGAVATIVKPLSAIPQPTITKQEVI
# human Vitamin D Receptor (VDR), VDR (gene 7421), sequence (P11473 whole entry, looked up, the tested form may be a part): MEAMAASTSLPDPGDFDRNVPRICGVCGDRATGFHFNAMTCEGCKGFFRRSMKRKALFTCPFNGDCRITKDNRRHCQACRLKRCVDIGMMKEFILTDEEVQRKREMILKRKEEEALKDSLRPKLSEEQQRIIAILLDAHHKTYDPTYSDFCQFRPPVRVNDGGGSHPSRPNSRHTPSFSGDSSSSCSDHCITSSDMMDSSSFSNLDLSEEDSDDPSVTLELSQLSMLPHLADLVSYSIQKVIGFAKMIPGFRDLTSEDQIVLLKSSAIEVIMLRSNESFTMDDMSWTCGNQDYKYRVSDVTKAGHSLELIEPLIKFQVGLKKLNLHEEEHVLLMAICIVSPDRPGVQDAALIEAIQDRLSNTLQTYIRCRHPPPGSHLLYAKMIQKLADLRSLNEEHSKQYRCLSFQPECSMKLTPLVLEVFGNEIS
# Oxysterols receptor LXR-alpha (Homo sapiens), sequence (Q13133 whole entry, looked up, the tested form may be a part): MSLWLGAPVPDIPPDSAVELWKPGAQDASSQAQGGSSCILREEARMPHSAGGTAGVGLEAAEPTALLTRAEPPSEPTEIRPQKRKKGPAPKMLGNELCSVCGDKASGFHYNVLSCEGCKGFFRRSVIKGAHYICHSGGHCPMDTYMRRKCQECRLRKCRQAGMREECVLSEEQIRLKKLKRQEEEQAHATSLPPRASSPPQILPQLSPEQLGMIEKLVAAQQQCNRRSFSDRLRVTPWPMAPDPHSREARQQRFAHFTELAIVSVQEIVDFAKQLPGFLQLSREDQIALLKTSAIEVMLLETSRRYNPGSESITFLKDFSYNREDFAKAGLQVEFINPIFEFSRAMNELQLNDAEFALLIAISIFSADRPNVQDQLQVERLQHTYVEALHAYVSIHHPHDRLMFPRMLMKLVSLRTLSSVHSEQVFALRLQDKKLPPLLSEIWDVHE
# human Peroxisome Proliferator-activated Receptor alpha (PPARa), PPARA (gene 5465), sequence (Q07869 whole entry, looked up, the tested form may be a part): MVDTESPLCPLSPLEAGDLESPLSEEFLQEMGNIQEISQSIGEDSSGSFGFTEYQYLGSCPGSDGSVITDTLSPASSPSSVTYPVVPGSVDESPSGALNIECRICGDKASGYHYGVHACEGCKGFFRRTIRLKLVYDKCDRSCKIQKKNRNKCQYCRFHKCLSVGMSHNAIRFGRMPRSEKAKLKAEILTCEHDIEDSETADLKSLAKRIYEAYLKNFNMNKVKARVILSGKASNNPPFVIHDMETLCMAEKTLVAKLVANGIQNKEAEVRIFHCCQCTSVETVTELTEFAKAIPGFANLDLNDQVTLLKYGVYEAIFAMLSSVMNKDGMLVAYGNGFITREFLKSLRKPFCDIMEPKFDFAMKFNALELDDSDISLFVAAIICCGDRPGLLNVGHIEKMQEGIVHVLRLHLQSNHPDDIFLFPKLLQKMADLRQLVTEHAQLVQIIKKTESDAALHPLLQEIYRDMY
smiles,measurement,setting,value
COc1ncc(F)c2nc(S(=O)(=O)Nc3c(F)cccc3F)nn12,outcome,[1],inactive
same,outcome,[2],inactive
same,outcome,[3],inactive
same,outcome,[4],inactive
same,outcome,[5],inactive
O=C1Nc2ccc(Cl)cc2C(c2ccccc2)=NC1O (centres undefined),outcome,[6],inactive
same,outcome,[3],inactive
same,outcome,[7],inactive
same,outcome,[8],inactive
same,outcome,[9],inactive
same,outcome,[10],inactive
same,outcome,[11],inactive
same,outcome,[12],inactive
same,outcome,[13],inactive
same,outcome,[14],inactive
same,outcome,[15],inactive
same,outcome,[16],inactive
same,outcome,[5],inactive
O=C(O)COc1ccccc1,outcome,[7],inactive
same,outcome,[8],inactive
same,outcome,[13],inactive
same,outcome,[14],inactive
same,outcome,[15],inactive
same,outcome,[16],inactive
same,outcome,[17],inactive
O=C=Nc1ccccc1,outcome,[6],inactive
same,outcome,[18],inactive
same,outcome,[1],inactive
same,outcome,[2],inactive
same,outcome,[7],inactive
same,outcome,[4],inactive
same,outcome,[19],inactive
same,outcome,[12],inactive
same,outcome,[17],inactive
same,outcome,[5],inactive
CCCOC(=O)c1ccccc1C(=O)OCCC,outcome,[20],inactive
same,outcome,[1],inactive
same,outcome,[3],inactive
same,outcome,[7],inactive
same,outcome,[4],inactive
same,outcome,[8],inactive
same,outcome,[9],inactive
same,AC50,[10],76.1 µM (active)
same,outcome,[11],inactive
same,outcome,[13],inactive
same,outcome,[14],inactive
same,outcome,[5],inactive
CC(C)COP(=O)(OCC(C)C)OCC(C)C,outcome,[20],inactive
same,outcome,[10],inactive
same,outcome,[11],inactive
same,outcome,[12],inactive
same,outcome,[13],inactive
same,outcome,[14],inactive
same,outcome,[15],inactive
C=CC(=O)OCC(CC)CCCC (centres undefined),AC50,[6],19.8 µM (active)
same,outcome,[1],inactive
same,outcome,[2],inactive
same,outcome,[7],inactive
same,outcome,[8],inactive
same,outcome,[9],inactive
same,outcome,[10],inactive
same,outcome,[12],inactive
same,outcome,[13],inactive
same,outcome,[14],inactive
same,outcome,[15],inactive
same,outcome,[16],inactive
same,outcome,[17],inactive
same,outcome,[5],inactive
C[C@]12CCC(=O)C(O)=C1CC[C@@H]1[C@@H]2CC[C@]2(C)C(=O)CC[C@@H]12,outcome,[1],inactive
same,outcome,[2],inactive
same,outcome,[3],inactive
same,outcome,[7],inactive
same,outcome,[12],inactive
same,outcome,[13],inactive
same,outcome,[14],inactive
same,outcome,[16],inactive
same,outcome,[5],inactive
CC(C)(c1cc(Cl)c(O)c(Cl)c1)c1cc(Cl)c(O)c(Cl)c1,outcome,[1],inactive
same,outcome,[7],inactive
same,outcome,[4],inactive
same,outcome,[9],inactive
same,AC50,[10],9.09 µM (active)
same,outcome,[11],inactive
same,outcome,[12],inactive
same,AC50,[13],46.1 µM (active) and 33.1 µM (active)
same,AC50,[14],65.5 µM (active)
same,outcome,[14],inactive
same,outcome,[16],inactive
same,AC50,[17],90.8 µM (active)
COc1ccc(CO)cc1,outcome,[20],inactive
same,outcome,[1],inactive
same,outcome,[2],inactive
same,outcome,[7],inactive
same,outcome,[4],inactive
same,outcome,[8],inactive
same,outcome,[9],inactive
same,outcome,[19],inactive
same,outcome,[10],inactive
same,outcome,[11],inactive
same,outcome,[13],inactive
same,outcome,[16],inactive
same,outcome,[5],inactive
[Cl-].[Cl-].[Cl-].[Yb+3],outcome,[2],inactive
same,outcome,[3],inactive
same,outcome,[4],inactive
same,outcome,[19],inactive
same,outcome,[11],inactive
same,outcome,[14],inactive
same,outcome,[15],inactive
same,outcome,[17],inactive
COc1cc(OC)nc(Oc2cccc(Oc3nc(OC)cc(OC)n3)c2C(=O)O)n1,outcome,[20],inactive
same,outcome,[18],inactive
same,outcome,[1],inactive
same,outcome,[2],inactive
same,outcome,[3],inactive
same,outcome,[7],inactive
same,outcome,[8],inactive
same,outcome,[9],inactive
same,outcome,[19],inactive
same,outcome,[10],inactive
same,outcome,[13],inactive
same,outcome,[16],inactive
same,outcome,[17],inactive
same,outcome,[5],inactive
